The values below come from PubChem BioAssay (NCATS).

One assay has as its system UISO. Nature of the assay: qHTS assay to identify novel small-molecules to repurpose for Merkel cell carcinoma treatment (AID 1296009). Also: nearly all actives have a fitted effect of over 60% in size. Also: potency is read from the fitted curve at half-maximal effect. As to activity change, negative = cytotoxicity: % is scaled to controls: 0 for no effect and ±100 for the full control effect. The settings on record: MCC and control cell lines, CellTiter-Glo viability, 72 h; series mostly up to 46 µM. In a few lines:
(§1)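 Cells were treated for 72 hr at 37 degree celsius with compounds in 8- or 11-point dose response. Viability was read by CellTiter-Glo luminescence, normalized to no-cell (cytotoxicity) and DMSO controls.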

The next assay relates to CAOV3. Nature of the assay: Primary qHTS to identify gynecologic anti-cancer compounds using libraries of approved drugs and bioactive compounds (AID 1345084). Also: nearly all actives have a fitted effect of over 55% in size. Also: potency is read from the fitted curve at half-maximal effect. As to activity change, negative = cytotoxicity: % is scaled to controls: 0 for no effect and ±100 for the full control effect. The settings on record: Gynecologic cancer cell panel viability, ATPlite luminescence, 48 h; series mostly up to 57.5 µM. A digest of the protocol: (§2)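 Cell viability after 48 h drug treatment, ATPlite luminescence readout; five doses.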
Background: Quantitative high-throughput screening tests each substance at several concentrations.

The next assay has as its system HeLa. Described as above. The settings on record: Gynecologic cancer cell panel viability, ATPlite luminescence, 48 h; series mostly up to 57.5 µM. In a few lines: as §2
The subject of another assay is PA-1. The assay is described as above. The settings on record: Gynecologic cancer cell panel viability, ATPlite luminescence, 48 h; series mostly up to 57.5 µM. A digest of the protocol: as §2
(In general: Cellular ATP, detected with luciferase, serves as a proxy for viable cell number.)

The test system of the next assay is C33A. The description is as above. The note with it: Gynecologic cancer cell panel viability, ATPlite luminescence, 48 h; series mostly up to 57.5 µM. In a few lines: as §2
Another assay has as its system CASKI. The description is as above. The note with it: Gynecologic cancer cell panel viability, ATPlite luminescence, 48 h; series mostly up to 57.5 µM. A digest of the protocol:
as §2

Another assay concerns Es-2. Described as above. The settings on record: Gynecologic cancer cell panel viability, ATPlite luminescence, 48 h; series mostly up to 57.5 µM. In a few lines: as §2
The subject of a further assay is Hek293T. Described as above. The note with it: Gynecologic cancer cell panel viability, ATPlite luminescence, 48 h, control line for the selectivity index; series mostly up to 57.5 µM. A digest of the protocol: as §2
The next assay has as its system JEG-3. Described as above. The note with it: Gynecologic cancer cell panel viability, ATPlite luminescence, 48 h; series mostly up to 57.5 µM. In a few lines: as §2
For the next assay, the system named is OV90. The description is as above. The settings on record: Gynecologic cancer cell panel viability, ATPlite luminescence, 48 h; series mostly up to 57.5 µM. In a few lines: as §2
Another assay concerns SKOV3. The description is as above. The note with it: Gynecologic cancer cell panel viability, ATPlite luminescence, 48 h; series mostly up to 57.5 µM. A digest of the protocol: as §2
Another assay concerns Tov-21-G. Described as above. The note with it: Gynecologic cancer cell panel viability, ATPlite luminescence, 48 h; series mostly up to 57.5 µM. In a few lines: as §2
The test system of another assay is Tov112D. The assay is described as above. The settings on record: Gynecologic cancer cell panel viability, ATPlite luminescence, 48 h; series mostly up to 57.5 µM. In a few lines: as §2
Assay [1] in a line: Drug repurposing screens with cells derived from glioblastoma tumor samples (AID 1345199). Also: nearly all actives have a fitted effect of over 40% in size. Also: potency is read from the fitted curve at half-maximal effect. As to activity, negative = cell killing: % is scaled to controls: 0 for no effect and ±100 for the full control effect. The settings on record: GBM patient neurospheres viability, ATP luminescence, 48 h. In a few lines:
(§3)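 Four patient lines of CD133+ GBM neurospheres were screened at several concentrations; hits were retested in those lines plus three slower-growing GBM lines, using 48-hour treatment and ATP-based viability.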

The next assay deals with WaGa. Nature of the assay: qHTS assay to identify novel small-molecules to repurpose for Merkel cell carcinoma treatment (AID 1296009). Also: nearly all actives have a fitted effect of over 60% in size. Also: potency is read from the fitted curve at half-maximal effect. As to activity change, negative = cytotoxicity: % is scaled to controls: 0 for no effect and ±100 for the full control effect. The note with it: MCC and control cell lines, CellTiter-Glo viability, 72 h; series mostly up to 46 µM. In a few lines: as §1
A short description of assay [2]: qHTS assay to identify inhibitors of the type 1 interferon - major histocompatibility complex class I in skeletal muscle: Counter screen cell viability and HiBit confirmation (AID 1347412). Also: % is scaled to controls: 0 for no effect and ±100 for the full control effect; nearly all actives have a fitted effect of over 60% in size. The note with it: iHSKM muscle cells + IFN-b, HiBiT or CellTiter-Glo, 24 h; Potency: HiBiT; Viability, at 45.9 µM (top of the series). In a few lines:
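CRISPR HLA-B*08:01-HiBit immortalized human myoblasts (C25cl48) stimulated with 4 ng/ml IFN-beta and compounds (12-point 1:3, top 46 uM final) for 24 h at 37 C. Duplicate plates read by HiBit lytic luminescence or CellTiter Glo ATP.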

In a further assay the test system is astro. The assay can be described thus: Drug repurposing screens with cells derived from glioblastoma tumor samples (AID 1345199). Also: nearly all actives have a fitted effect of over 40% in size. Also: potency is read from the fitted curve at half-maximal effect. The note with it: viability, ATP luminescence, 48 h; series mostly up to 45.9 µM. In a few lines: as §3
Assay [3] can be described thus: qHTS assay for small molecule activators of the human pregnane X receptor (PXR) signaling pathway (AID 720659; call rule not given here; also: 0% is about no effect).

“And” between values parts separate entries of the source, which are not always exact repeats. Equal values may be shown once. Unmarked numbers belong to inactive results. Inconclusive results are not listed. Where a structure was tested more than once in an assay, its records may differ in their call. The source made the active and inactive calls. Unless noted, calls follow the shape of the dose curve; as a rule, active = well fitted curve in the direction sought with a large enough effect; inconclusive = small, poorly fitted or top-dose-only effect, or another doubt; inactive = no such curve, though single readings can be large; an effect the other way counts as inactive or inconclusive.

With `O=C(Nc1cccnc1)N1CCC(Cc2cccc(Oc3ccc(C(F)(F)F)cn3)c2)CC1`, the Potency in the assay on UISO was 16.6 µM (active). Besides, the Potency entry in the assay on CAOV3, in the assay on HeLa and in the assay on PA-1 was “inactive” throughout.
Consider `Clc1ccc(Nc2nnc(Cc3ccncc3)c3ccccc23)cc1`, for which the Potency result in the assay on UISO, in the assay with C33A, in the assay with CAOV3, with CASKI, in the assay with Es-2 and in the assay on HeLa was “inactive” in each case. For the same compound, the Potency entry in the assay on Hek293T, with JEG-3, in the assay on OV90, in the assay with PA-1, in the assay with SKOV3 and in the assay on Tov-21-G was “inactive” each time. The Potency result in the assay with Tov112D is “inactive”. Also, the activity, negative = cell killing is -12.8% and 0.35% in assay [1] (at 45.9 µM (top of the series), tumour line B); -11.6% and 1.14% in [1] (at 46.1 µM (top of the series), tumour line C). For the same compound, in [1] (tumour line A), the Potency is 12.6 µM (active) and 7.08 µM (active).
Regarding `CC[C@H](Nc1ncnc2nc[nH]c12)c1nc2cccc(F)c2c(=O)n1-c1ccccc1`, the Potency result with UISO was “inactive”. For the same compound, the activity change, negative = cytotoxicity was -4.71% [at 11.6 µM] in the assay with C33A; -6.79% [at 11.6 µM] with CAOV3; -22.6% [at 11.6 µM] in the assay with CASKI; -27.1% [at 11.6 µM] with Es-2; -8.83% [at 11.6 µM] with HeLa; -17.7% [at 11.6 µM] with Hek293T. For the same compound, the activity change, negative = cytotoxicity with JEG-3 was -10.7% [at 11.6 µM]; in the assay with OV90 it was -4.59% [at 11.6 µM]; in the assay with PA-1 it was 0.976% [at 11.6 µM]; in the assay on Tov-21-G, -9.1% [at 11.6 µM]; in the assay with Tov112D, -0.869% [at 11.6 µM].
As to `COc1c(Cl)cc2c([nH]c3cnccc32)c1NC(=O)c1cccnc1C`, the Potency entry in the assay with UISO, in the assay on WaGa, in the assay on C33A, with CAOV3, with CASKI and with Es-2 was “inactive” throughout. The Potency entry with HeLa, with Hek293T, in the assay with JEG-3, in the assay on OV90, in the assay on PA-1 and in the assay on Tov-21-G was “inactive” in each case. Also, the Potency result (in the assay with Tov112D; in [2]) was “inactive” throughout.
Consider `N#Cc1ccc(C(c2ccc(C#N)cc2)n2cncn2)cc1`, for which the Potency result in the assay with UISO, with WaGa and with astro was “inactive” each time.
As to `CN(C)c1ccc(C2Nc3ccc4ccccc4c3C3=C2C(=O)CC(C)(C)C3)cc1Br` (stereo not given), the Potency entry in the assay on UISO, in the assay with WaGa, in the assay with C33A, in the assay on CAOV3, in the assay with CASKI and with Es-2 was “inactive” each time. Further, the Potency entry with HeLa, in the assay on Hek293T, in the assay with JEG-3, with OV90, in the assay on PA-1 and with SKOV3 was “inactive” throughout. In addition, in the assay on Tov112D, the Potency entry is “inactive”.
In the case of `CCCC(CCC)C(=O)O`, the Potency result in the assay on UISO, in the assay on WaGa, with C33A, in the assay on CAOV3, in the assay on CASKI and in the assay with Es-2 was “inactive” each time. Further, the Potency entry in the assay with HeLa, with Hek293T, with JEG-3, with OV90, in the assay on PA-1 and in the assay on Tov-21-G was “inactive” each time. The Potency entry with Tov112D and in the assay on astro was “inactive” throughout. Moreover, the outcome in assay [3] was inactive.
`C[C@]12CCC(=O)C=C1CC[C@@H]1[C@@H]2[C@@H](O)C[C@@]2(C)[C@H]1CC[C@]2(O)C(=O)CO`: the Potency entry in the assay with UISO, in the assay on WaGa, in the assay with C33A, in the assay with CASKI, in the assay with Es-2 and with HeLa was “inactive” throughout. Also, the Potency entry in the assay with Hek293T, in the assay on JEG-3, with PA-1, in the assay with Tov-21-G and in the assay with Tov112D was “inactive” in each case.
On to `CCCS(=O)(=O)Nc1ccc(F)c(C(=O)c2c[nH]c3ncc(-c4ccc(Cl)cc4)cc23)c1F`, for which the Potency entry in the assay with UISO, in the assay with WaGa, with C33A, with CAOV3, in the assay on CASKI and with HeLa was “inactive” throughout. In addition, the Potency entry in the assay on Hek293T, in the assay on JEG-3, with OV90, in the assay on SKOV3 and with Tov112D was “inactive” in each case. In addition, the Potency with PA-1 is 10 µM (active).
